An excerpt weighted towards active compounds, which were near 4% of everything screened.
NTMT1 inhibitor: inhibitors of human N-terminal methyltransferase NTMT1. Q9BV86. NTMT1 MTase-Glo SAH luminescence, purified enzyme. 2.5% of 59,000 active. Potency, µM (series often up to 114 µM), hits mostly inhibitors; note: nearly all actives have a fitted effect of over 65% in size
Target sequence (Q9BV86 whole entry, looked up): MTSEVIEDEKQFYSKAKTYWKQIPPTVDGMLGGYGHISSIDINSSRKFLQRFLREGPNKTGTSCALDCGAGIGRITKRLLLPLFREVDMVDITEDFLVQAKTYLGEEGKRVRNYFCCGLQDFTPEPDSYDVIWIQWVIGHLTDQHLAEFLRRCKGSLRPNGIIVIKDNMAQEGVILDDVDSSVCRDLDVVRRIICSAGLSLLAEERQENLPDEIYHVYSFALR
GPR32 ag: activates human resolvin D1 receptor GPR32; O75388; CHO-K1 GPR32 beta-arrestin PathHunter luminescence, 90 min; zero percent set by DMSO-only wells; activation, % at 76.9 µM; 2.5% of 48,000 active; AID 1346428;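 active = activation of at least 60% and not above a set upper limit, about 1 call in 100 departs from these limits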
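Beta-arrestin recruitment read-out: luminescence from complemented beta-Gal in CHO-K1 GPR32 PathHunter cells, measured 1 h after detection reagent at ambient temperature following 90 min compound exposure at 37 °C; DMSO served as basal (EC0) control.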
SKOV3 invasion: blocks SKOV3ip1 adhesion and invasion in omental model | SKOV3ip1-GFP adhesion/invasion on 3D omental model, fluorescence | Potency, µM (doses to about 45.8 µM), most hits filed as inhibitors | 0.1% of 46,000 active; note: nearly all actives have a fitted effect of over 65% in size
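Primary human omental fibroblast/mesothelial 3D culture pre-formed 48 h. SKOV3ip1-GFP cells added with compounds (0.36-46 umol/L), incubated 2 h RT/16 h 37 C, fixed; GFP cells quantified at 488/509 nm.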
p53null 32C kill: p53 null cell cytotoxicity, permissive temperature | Potency, µM (top dose mostly 46.1 µM), actives largely listed as cytotoxic | AID 903 | 0.62% of 55,000 active | H1299-neo p53 null cells, ATP luminescence, 24 h, 32C; note: nearly all actives have a fitted effect of over 55% in size
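Cytotoxicity: H1299-neo (no p53), 32C, 24 h treatment. Concentrations up to 46 uM. Readout cellular ATP, luminescence. Normalization to DMSO basal and tamoxifen 100 uM maximal kill.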
GALC G270D up: galactocerebrosidase G270D activity enhancement, cell-based | P54803 | 145M-Twi-hGALC-G270D cells (Twitcher mouse brain line with human GALC G270D), HMU-beta-Gal fluorescence, 48 h | Potency, µM (titrated, usually from 57.5 µM), hits mostly activators | 0.1% of 45,000 active; note: nearly all actives have a fitted effect of over 65% in size
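Fluorescence readout: HMU-β-gal cleavage by mutant GALC (0.1 mM final, citrate/phosphate pH 5.2 with 1 mg/mL taurocholate), stopped with carbonate/bicarbonate plus Triton X-100. Cells: murine Twitcher 145M-Twi expressing human G270D GALC; qHTS for activators.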
p53null 39C tox: p53 null cell cytotoxicity, nonpermissive temperature. H1299 p53-null (neo) cells, 39C, ATPlite viability, 24 h. Potency, µM (doses to about 46.1 µM), hits mostly cytotoxic. 0.97% of 55,000 active. AID 904; note: nearly all actives have a fitted effect of over 50% in size
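Following overnight plating at 37C (600 cells/well), H1299-neo or H1299-p53A138V cells are dosed up to 46 uM. Incubation lasts 24 hr at 39C before ATP detection.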
NNMT inh: human NNMT inhibition, NTMT1 counter-screen | shares compounds with NTMT1 inhibitor | NNMT MTase-Glo luminescence, SAH detection | Potency, µM (series often up to 57.1 µM), most hits filed as inhibitors | 10% of 120 active | AID 1645878
Large screens that a line does not name were inactive (follow-up assays come after a bar, where shown). Unless noted, calls come from the whole dose curve; as a rule, active = well fitted curve in the direction sought with a large enough effect; inconclusive = small, poorly fitted or top-dose-only effect, or another doubt; inactive = no such curve, though single readings can be large; an effect the other way counts as inactive or inconclusive.

C[C@H]1CCC[C@H](O)CCC/C=C/c2cc(O)cc(O)c2C(=O)O1	NTMT1 inhibitor 1.4µM (no result: GPR32 ag, SKOV3 invasion, p53null 32C kill, GALC G270D up, p53null 39C tox) | NNMT inh 3.5µM
CCOc1ccc(CN(CCc2ccc3c(c2)OCO3)Cc2cccc(Br)c2)cc1	NTMT1 inhibitor 8.9µM
N#Cc1cccc(NC(=O)CSc2nc3c(cc2C#N)N2CCC3CC2)c1	none
CCOc1ccc(CN(CCc2ccc3c(c2)OCO3)Cc2cccc(OC)c2)cc1	none
Cc1ccc(Cn2nc(C(=O)N[C@@H]3C(C)(C)[C@@H]4CC[C@@]3(C)C4)cc2-c2ccc(Cl)c(C)c2)cc1	none (no result: GPR32 ag, SKOV3 invasion, p53null 32C kill, GALC G270D up, p53null 39C tox)
CCCCOc1ccc(CN2C(=O)C(=O)c3cc(C)ccc32)cc1OC	p53null 39C tox 20µM
Cc1oc2cc3oc(=O)c(CCC(=O)N4CCCCC4)c(C)c3cc2c1C	GPR32 ag 87 (no result: NTMT1 inhibitor, GALC G270D up)
N#Cc1cc2c(nc1SCC(=O)Nc1cccc(C(F)(F)F)c1)C1CCN2CC1	GPR32 ag 64
